# Screening data: PubChem BioAssay, National Center for Advancing Translational Sciences (NCATS)
# HttQ103 aggreg: inhibitors of mutant huntingtin aggregate formation in PC12 cells; Potency, µM (top dose mostly 46.1 µM), usual class: inhibitors; AID 1688; 220,000 tested, 1.1% active; PC12 HttQ103-GFP aggregates, Acumen cytometry, 40 h; active = well fitted curve in the direction sought with a large enough effect; inconclusive = small, poorly fitted or top-dose-only effect, or another doubt; inactive = no such curve, though single readings can be large; an effect the other way counts as inactive or inconclusive; also: nearly all actives have a fitted effect of over 60% in size
#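 Huntingtin Q103 exon 1–GFP aggregates in induced PC12 cells (100 nM tebufenozide) were quantified by cytometry from lysates, with compounds dosed in titration.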
# HPGD block: inhibitors of human 15-hydroxyprostaglandin dehydrogenase (HPGD) | P15428 | purified HPGD, NADH fluorescence kinetic, PGE2 substrate | Potency, µM, actives largely listed as inhibitors | 150,000 tested, 4.3% active
# Target sequence (P15428 whole entry, looked up): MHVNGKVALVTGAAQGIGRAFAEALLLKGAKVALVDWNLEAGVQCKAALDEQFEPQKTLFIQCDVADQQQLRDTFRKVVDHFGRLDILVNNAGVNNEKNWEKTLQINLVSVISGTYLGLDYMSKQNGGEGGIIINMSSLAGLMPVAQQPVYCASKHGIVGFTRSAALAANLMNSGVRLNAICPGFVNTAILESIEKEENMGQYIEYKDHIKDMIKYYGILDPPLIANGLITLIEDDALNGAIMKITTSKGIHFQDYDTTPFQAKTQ
#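 20 nM HPGD preincubated 15 min at room temperature with compound in 50 mM Tris-HCl pH 8, 0.01% Tween 20. Started with 1 mM NAD+ and 30 uM prostaglandin E2; NADH fluorescence (360/450 nm) read 5 times over 30-s intervals, last minus first.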
# JMJD2E inh: inhibitors of human JMJD2E histone demethylase; JMJD2E catalytic domain, FDH-coupled NADH fluorescence (FDH is formaldehyde dehydrogenase); B2RXH2; 230,000 tested, 1.6% active; Potency, µM (titrated, usually from 57.1 µM), hits mostly inhibitors; also: nearly all actives have a fitted effect of over 50% in size
# Target sequence (B2RXH2 1-337 limits assumed): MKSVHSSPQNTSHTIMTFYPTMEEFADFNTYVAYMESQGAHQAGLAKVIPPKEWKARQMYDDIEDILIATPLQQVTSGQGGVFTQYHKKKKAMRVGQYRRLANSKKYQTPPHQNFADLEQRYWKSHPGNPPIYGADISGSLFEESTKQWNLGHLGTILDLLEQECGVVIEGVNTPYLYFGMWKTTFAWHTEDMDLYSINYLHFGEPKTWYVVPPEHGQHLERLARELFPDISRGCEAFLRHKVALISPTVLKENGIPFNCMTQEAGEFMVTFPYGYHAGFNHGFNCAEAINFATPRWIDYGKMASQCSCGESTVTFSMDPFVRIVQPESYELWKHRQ
# ALDH1A1 inh: blocks purified human ALDH1A1 activity; P00352; Purified ALDH1A1, NADH fluorescence, propionaldehyde substrate; Potency, µM (top dose mostly 75.3 µM), hits mostly inhibitors; 220,000 tested, 7.3% active
# Lamin A splicing: changes lamin A minigene splicing in HeLa cells; 200,000 tested, 0.01% active; Potency, µM (doses to about 46.1 µM), usual class: inhibitors; AID 1487; HeLa LMNA splicing GFP/RFP minigene ratio, 48 h; active = well fitted inhibition curve with a large enough effect in the signal ratio, with a control signal flat, not every such curve was filed as active; inconclusive = small, poorly fitted or top-dose-only effect, or effect the other way, or a change in a side signal; the % refers to the signal ratio
#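 S3 HeLa cells stably expressing lamin A-EGFP splicing minigene plus DsRed2, 600 cells/well, 48 h compound exposure at 37C. Laser-scanning cytometry; analysed as GFP (500-530 nm)/RFP (575-640 nm) total intensity ratio; 0.5% DMSO vehicle.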
# HTT ATP protect: cytoprotection in Huntington HTT-Q103 PC12 cell model. PC12 HTT-Q103 induced, cytoprotection, ATP luminescence, 40 h. Potency, µM (series often up to 56.4 µM), actives largely listed as activators. 230,000 tested, 0.14% active. AID 1471; active = well fitted curve in the direction sought with a large enough effect; inconclusive = small, poorly fitted or top-dose-only effect, or another doubt; inactive = no such curve, though single readings can be large; an effect the other way counts as inactive or inconclusive; also: nearly all actives have a fitted effect of over 45% in size
#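 Cells were plated at 1500 per well in phenol red-free DMEM with 5% equine and 5% calf serum. Tebufenozide (100 nM final) and compounds were added, then ATPlite reagent, and luminescence was read.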
# Numbers stand for hits; . = inactive; ? = inconclusive; / = not tested or not shown; ! = a repeat was not active; [ ] = dose if it differs, or a comment. This is a sample that favours compounds with a hit; in the whole collection about 9.2% have one here. Unless noted, calls follow the shape of the dose curve; as a rule, active = well fitted inhibition curve with a large enough effect (not every such curve was filed as active); inconclusive = small, poorly fitted or top-dose-only effect, or another doubt; inactive = no such curve, though single readings can be large or run the other way.
SMILES,HttQ103 aggreg,HPGD block,JMJD2E inh,ALDH1A1 inh,Lamin A splicing,HTT ATP protect
COC(=O)[C@@H]1CCCN1Cc1nc(Cc2ccccc2F)no1,.[9.22 µM],/,.,?,/,.[10 µM]
COc1cccc(N2C(C(C)=O)=NN(c3ccccc3)C2c2ccc(N3CCOCC3)cc2)c1 (stereo unspecified),11.2µM,.,.,14.1µM,?,/
COc1ccc(NC(=O)Cn2nc(C)c3nn(-c4ccc(Cl)cc4)c(C)c3c2=O)cc1,/,/,/,/,.,/
NN/C(=C\[N+](=O)[O-])Nc1ccc(Cl)cc1,.[9.22 µM],/,.,28.2µM,?,?
CCCCNC(C(=O)Nc1cccc(S(=O)(=O)N2CCOCC2)c1)c1ccccc1 (stereo unspecified),.,/,.,13µM,.,.
CO[C@@H]1COC(=O)[C@H]2CCCN2C(=O)[C@@H](C)COC(=O)[C@H](COCc2ccccc2)NC(=O)C/C=C\[C@H]1C,/,/,/,.[13.5 µM],/,.[10 µM]
COC1=C(OC)C(=O)C(CCCCCCCCCCO)=C(C)C1=O,?,/,.,/,?,.
O=C1C(=C2CCCCC2)SC(=S)N1Cc1ccco1,.,?,.,18µM,.,.
Cn1c(=O)c2c(nc(NCc3ccco3)n2C/C=C/c2ccccc2)n(C)c1=O,10µM,.,.,.,?,?
CCn1cc(C(=O)NCc2ccco2)c(=O)c2cc(S(=O)(=O)N3CCCC3)ccc21,.,/,.,25.1µM,/,.
O=Nc1c(O)[nH]c2ccccc12.[Cu].[O-]/N=C1/C(=[OH+])Nc2ccccc21,/,.,/,.[13.5 µM],/,/
Cc1cc(C)c(C#N)c(SCC(=O)N2CCN(Cc3ccccc3)CC2)n1,?,.,.,20µM,.,.
O=C(Nc1ccc(O)cc1)c1ccc2c(c1)C(=O)N(Cc1ccco1)C2=O,.,.,.,14.1µM,.,.[10 µM]
COc1ccccc1NC(=S)NNC(=O)c1cc(C)n(C)n1,.,.,18µM,.,.,?
Cc1ccc(C)c(N2C(=O)CC(N3CCN(Cc4ccc5c(c4)OCO5)CC3)C2=O)c1 (stereo unspecified),.,.,.,?,.,.[10 µM]
COc1ccc(-c2cc(CNC(C)=O)on2)cc1,.,.,.,.,.,.
CCCNC(=O)CSc1nc2[nH]ncc2c(=O)[nH]1,.,/,.,.,.,?
CO[C@H]1COC(=O)[C@H]2CCCN2C(=O)C/C=C\[C@@H](C)[C@H](OC)COC(=O)[C@@H](OCc2ccccc2)/C=C\[C@@H]1C,/,/,/,.[13.5 µM],/,.[10 µM]
CN1CCN(C(=O)/C(C#N)=C/c2ccc(OC(F)F)cc2)CC1,.[9.22 µM],/,.,/,/,.[10 µM]
O=C(CSc1ccncc1)Nc1ccc(S(=O)(=O)Nc2nccs2)cc1,.,/,.,10µM,.,.
COc1ccc(S(=O)(=O)N2CCC(C(=O)N3CCc4ccccc4C3)CC2)cc1C,.,.,.,.,.,.
N#C/C(=C\c1c(N2CCCCC2)nc2ccccn2c1=O)C(=O)NCc1ccco1,.,.,?,28.2µM,.,.[10 µM]
CNCc1ccccc1Sc1cc(O)ccc1O,.,8.91µM,?,0.794µM,.,.[10 µM]
COc1ccccc1Oc1nnnn1-c1ccc(C(N)=O)cc1,.,.,.,12.6µM,.,.
COc1ccc(S(=O)(=O)Nc2ccc(S(=O)(=O)N3CCCC3)cc2)cc1,.[9.22 µM],.,.,0.0891µM,.,.
SMILES,HttQ103 aggreg,HPGD block,JMJD2E inh,ALDH1A1 inh,Lamin A splicing,HTT ATP protect
O=C(c1ccc(-n2c(SCc3cccc(F)c3)nc3ccccc3c2=O)cc1)N1CCOCC1,.,.,.,0.32µM,.,.[10 µM]
C[C@H](N)C(=O)O,/,.,.,.,/,.[1.9 µM]
CC(/C=C\C=C\c1ccccc1)=N\NC(=O)c1cncc(Br)c1,.,/,.,22µM,.,.
CC(O)/C=C/c1cccc[n+]1C (stereo unspecified),.,.,7.9µM,25µM,.,.
CCOc1ccc(C(=O)N2CCCC2)cc1OC,.,28.2µM,.,.,.,.[0.074 µM]
Cc1ccc(C)c(N2CCN(C(=O)CSc3ccsc3[N+](=O)[O-])CC2)c1,.,?,.,11.2µM,?,.[10 µM]
CCn1c2ccccc2c2nnc(SCC(=O)N3CC(C)OC(C)C3)nc21 (stereo unspecified),.[9.22 µM],14.1µM,.,20µM,.,.[10 µM]
Cc1cc2c3c(c1)C(C)CC(C)(C)N3C(=O)C2=C(C#N)C#N (stereo unspecified),.[9.22 µM],/,.,/,/,.[10 µM]
COCCCn1c(SCC(=O)Nc2ccc3c(c2)OCCO3)nnc1-c1ccoc1C,.,.,?,?,.,.[10 µM]
O=C(Nc1ccccc1C(=O)O)c1ccc(NC(=O)c2ccc(Br)o2)cc1,.[1.84 µM],18µM,.,?,.,2.2µM
CCN(CC)CCCC(C)Nc1nc(C)cc(Nc2ccc3nc(C)cc(N)c3c2)n1 (stereo unspecified),/,.,.,.,/,.
O=C(COCc1cc(-c2ccc(F)cc2)on1)Nc1cc(Cl)cc(Cl)c1,/,/,/,/,.,/
Clc1cccc(N/N=C/c2ccc(N3CCOCC3)s2)c1,.,.,11µM,11µM,.,.[10 µM]
N/C(=N\OC(=O)c1cccs1)c1ccccc1,.,31.6µM,.,.,.,.[10 µM]
Cc1ccc(NC(=O)CCn2c(=O)c3cccn3c3ccccc32)cc1C,/,/,/,/,.,/
COc1ccc(CCNC(=O)c2cc(-c3cc(C)ccc3O)n[nH]2)cc1OC,.[9.22 µM],3.98µM,.,.,.,.
Nc1nnc(CC(c2ccccc2)c2ccccc2)s1,.,22µM,.,.,.,.
C[C@@H]1/C=C\CC(=O)OC[C@H](C)C(=O)N[C@@H](C)C(=O)OC1,/,/,/,.[13.5 µM],/,.[10 µM]
CCCCCCCCCCCC1=C(O)C(=O)C=C(O)C1=O,/,14µM!,20µM!,24µM,/,?
CCCCNC(=S)Nc1ccc2nc3n(c(=O)c2c1)CCCCC3,.,14µM,?,.,?,.[10 µM]
CC(C)(C)NC(=O)c1cnn(-c2ccccc2)c1C1CCN(C(=O)OC(C)(C)C)CC1,/,/,/,/,.,/
OCCN[C@@H]1c2cc(Cl)ccc2-c2c(Cl)cc(Cl)cc21,/,.,/,.[13.5 µM],/,.[10 µM]
CC1=C(C(=O)N2CCOCC2)C(c2ccc(OC(F)F)cc2)NC(=S)N1c1ccccc1 (stereo unspecified),.,/,.,?,.,?
O=C(NNS(=O)(=O)c1ccccc1)c1cnn(-c2ccccc2)c1-n1cccc1,.,.,.,.,.,.
Cc1cc(/C=C(\C#N)C(=O)NCc2cccs2)c(C)[nH]1,.[9.22 µM],/,?,?,/,.[10 µM]
CC(C)(CC(=O)O)CC(=O)Nc1ccc(Oc2ccc(C(C)(C)C)cc2)nc1,.[9.22 µM],/,.,8.91µM,/,.[10 µM]
CC(CC=O)CCCC(C)(C)O (stereo unspecified),.,/,/,/,/,.
